# MEKK2mut PB1 HTS: MEK5 binding signal on mutant MEKK2 PB1, primary screen, biochemical, multiplex bead flow cytometry, Alexa488-MEK5; Alexa488-MEK5 binding to MEKK2 mutant; percent response, % at 10 µM; actives 0.35% (n = 290,000); in the data active = percent response above about 24%, passing the limit was not always enough
# MEKK3 PB1 HTS: modulators of MEKK3-MEK5 PB1 binding, primary screen, biochemical, wildtype MEKK3, multiplex bead flow cytometry, Alexa488-MEK5; AID 1529, 2009; actives 1.4% (n = 290,000); Mitogen-activated protein kinase kinase kinase 3 (Homo sapiens), Q99759; binding response (% of control), % at 10 µM; bead-based flow cytometry, Alexa488-MEK5 binding to MEKK3; actives lie on both sides; 0 = blocked by unlabeled MEK5, 100 = vehicle;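 active = binding response more than 3 SD above or below the average of its plate-row segment, actives on both sides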;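 also: Alexa488 bead fluorescence after subtracting the streptavidin-only scavenger bead signal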
# Target sequence (Q99759 whole entry, looked up): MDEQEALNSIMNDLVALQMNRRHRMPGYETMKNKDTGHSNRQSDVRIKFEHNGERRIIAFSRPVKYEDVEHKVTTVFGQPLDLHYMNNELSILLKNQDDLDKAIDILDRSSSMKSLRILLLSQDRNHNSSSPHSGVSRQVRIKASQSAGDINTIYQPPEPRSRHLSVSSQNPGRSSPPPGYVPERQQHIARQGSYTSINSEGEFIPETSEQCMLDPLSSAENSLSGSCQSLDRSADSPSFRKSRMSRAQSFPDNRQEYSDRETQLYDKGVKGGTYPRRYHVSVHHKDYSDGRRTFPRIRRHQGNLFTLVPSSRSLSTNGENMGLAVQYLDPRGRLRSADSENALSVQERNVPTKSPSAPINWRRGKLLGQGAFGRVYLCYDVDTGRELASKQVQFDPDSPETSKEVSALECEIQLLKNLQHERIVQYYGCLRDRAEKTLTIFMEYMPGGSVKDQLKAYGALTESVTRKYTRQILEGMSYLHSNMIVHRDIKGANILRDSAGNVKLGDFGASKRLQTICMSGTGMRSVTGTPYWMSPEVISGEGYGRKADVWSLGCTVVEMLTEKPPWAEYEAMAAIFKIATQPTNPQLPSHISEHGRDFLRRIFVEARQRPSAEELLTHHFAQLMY
# DNA FID counter: compounds displacing fluorescent DNA intercalator, primary screen, artefact control for HCV NS3 helicase inhibitor project, biochemical, FID fluorescence; DNA fluorescent intercalator displacement; inhibition, % at 7.9 µM; actives 0.17% (n = 290,000); AID 1845, 2009; in the data active = inhibition above about 37%;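 also: 0% = vehicle and 100% = reference compound; higher means more ethidium bromide displaced from hairpin DNA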
# MEKK2wt PB1 HTS: modulators of MEK5 binding to wildtype MEKK2, primary screen, biochemical, multiplex bead flow cytometry, Alexa488-MEK5; binding response (% of control), % at 10 µM; AID 1531, 2009; Mitogen-activated protein kinase kinase kinase 2 (Homo sapiens), Q9Y2U5; Alexa488-MEK5 binding to MEKK2 WT; actives lie on both sides; actives 1.1% (n = 290,000); in the data active = binding response below about 67% or above about 130%
# dFosB act: activators of delta FosB homodimer, primary screen, biochemical, fluorescence polarization, TAMRA-CDK5 oligo, single point | purified delta FosB; percent of positive-control signal above neutral wells | activation, % at 25 µM | actives 0.99% (n = 340,000) | Protein FosB (Mus musculus), P13346;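 active = mean activation above about 17%, with every replicate also reaching it, limit read from the data, passing the limit was not always enough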
# MEKK2wt confirm: modulators of MEK5 binding to wildtype MEKK2, confirmation, biochemical, single concentration, multiplex bead flow cytometry | actives 2.4% (n = 5,900) | Alexa488-MEK5 binding to MEKK2 WT; actives lie on both sides | shares compounds with MEKK3 PB1 HTS | binding response (% of control), % at 10 µM; in the data active = binding response below about 16% or above about 210%; inactive = in between
# MEKK2mut confirm: mutant MEKK2 PB1-MEK5 binding signal retest – biochemical, single concentration, multiplex bead flow cytometry, confirmation; shares compounds with MEKK3 PB1 HTS; Alexa488-MEK5 binding to MEKK2 mutant; percent response, % at 10 µM; AID 1893, 2009; actives 2% (n = 5,900); in the data active = percent response mostly above about 71%, no sharp cut-off; inactive = mostly below about 38%;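 also: higher means compound restores mutant binding toward wildtype level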
# MEKK3-MEK5 inh: MEKK3 wild-type PB1 binding to MEK5, inhibitors, confirmation, biochemical, bead multiplex flow cytometry, single concentration, wildtype. shares compounds with MEKK3 PB1 HTS. Alexa488-MEK5 binding to MEKK3; stronger effect = lower value. binding response (% of control), % at 10 µM. actives 1.8% (n = 5,900);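 active = binding response below 72% of control, or above a set upper limit, though filed actives all read lower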;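 also: 100% = DMSO only wells and 0% = binding blocked by excess unlabeled MEK5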
# Active calls of the source: *; · = no result shown; [ ] = remark or other dose. Rows were chosen to be rich in hits. Some 2.9% of all compounds tested hit in one or more screens of this group.
SMILES,MEKK2mut PB1 HTS,MEKK3 PB1 HTS,DNA FID counter,MEKK2wt PB1 HTS,dFosB act,MEKK2wt confirm,MEKK2mut confirm,MEKK3-MEK5 inh
COc1ccc(CNCCCSc2ncccn2)cc1OC,30*,111,1,132,1,123,14,102
CCNC(=S)N1CCN(S(=O)(=O)c2cccc(C(F)(F)F)c2)CC1,0,151*,-4,110,-5,105,1,103
Cc1ccc(CSc2nnc(-c3ccc(NS(=O)(=O)c4ccccc4)cc3)o2)cc1,3,21*[inhibitor],-15,26*[inhibitor],-4,100,-8,102
O=C(CN1CCCc2ccccc21)NCCc1ccc(F)cc1,-20,45*[inhibitor],-32,52,-4,96,-2,102
C/C(=N/NC(=O)Cc1c(C)[nH][nH]c1=O)c1ccc(O)cc1,2,145*,0,113,3,97,-5,100
CCC(=O)NNC(=O)CCC(=O)Nc1ccc(C)cc1C,4,98,-7,106,7,·,·,·
CCOC(=O)C(NC(=O)Nc1ccc(Cl)cn1)(Oc1ccccc1)C(F)(F)F (configuration not stated),4,153*,1,104,-13,105,4,104
COc1ccc(N2CCN(C(=O)CSc3nnc(-c4ccco4)n3C)CC2)cc1,3,103,-17,105,·,·,·,·
COc1cc(OC)c2c(-c3ccccc3)cc(=O)oc2c1C(CCN1CCN(c2ccccc2)CC1)c1ccc(N(C)C)cc1 (configuration not stated),6,99,·,113,2,·,·,·
CC(CC(F)(F)F)N1CCC(n2nccc2NC(=O)CCCc2ccccc2)CC1 (configuration not stated),6,100,-15,106,-6,·,·,·
Cc1c(C(=O)C(=O)N2CCN(C)CC2)c2ccccc2n1C,1,117,14,113,3,·,·,·
Cc1cc(C(=O)COC(=O)CC2Sc3ccccc3NC2=O)c(C)n1-c1ccc(Br)cc1 (configuration not stated),-2,102,-20,100,1,·,·,·
CC1CCCC(=C\c2ccccc2)/C1=N/O (configuration not stated),-2,97,-4,95,2,·,·,·
CCN(Cc1nc(-c2ccc(C)cc2)no1)C(=O)c1ccco1,8,104,-28,101,-4,·,·,·
Cc1cccc2cc(CN(CCN3CCOCC3)C(=O)Nc3ccccc3F)c(=O)[nH]c12,1,132*,-12,112,-10,104,-4,101
CCOC(=O)c1cc(C)sc1/N=C/C1=C(O)CCCC1=O,1,131*,-3,108,-4,107,9,109
COCCOc1ccc(C(F)(F)F)cc1NC(=O)COC(=O)c1ccc(N2CCCC2=O)cc1,·,·,·,·,-4,·,·,·
O=C(Nc1ccccc1)/C(=C/c1cccnc1)NC(=O)c1ccco1,0,129*,-4,106,-6,102,2,102
CSc1ccc(CNCCCSc2ncccn2)cc1,25*,111,9,147*,-6,114,4,105
Cc1c(NC(=O)/C(=C/c2cccs2)NC(=O)c2ccccc2)c(=O)n(-c2ccccc2)n1C,0,100,-10,93,-5,·,·,·
CCc1ccc(-c2nc(CN3CCC(C(=O)NCc4ccc(F)cc4)CC3)c(C)o2)cc1,13,104,4,145*,4,117,3,104
O=C(O)C1CCCN(S(=O)(=O)c2ccc(Br)cc2)C1 (configuration not stated),-55,11*[inhibitor],-4,18*[inhibitor],-3,101,2,101
COc1cccc(CNCC(=O)N2C(C)CCCC2C)c1 (configuration not stated),6,100,14,108,-6,·,·,·
CCC(C)[C@H](NC(=O)NCc1cccs1)C(=O)OC (some centres not stated),-1,98,0,97,1,·,·,·
Cc1cccnc1NC(=O)c1csnn1,5,65*[inhibitor],-3,30*[inhibitor],0,100,1,101
SMILES,MEKK2mut PB1 HTS,MEKK3 PB1 HTS,DNA FID counter,MEKK2wt PB1 HTS,dFosB act,MEKK2wt confirm,MEKK2mut confirm,MEKK3-MEK5 inh
O=C(O)C(Oc1ccc(Cl)cc1)c1ccc(Cl)cc1 (configuration not stated),·,·,·,·,6,·,·,·
CCN(CC#CCC1(O)c2ccccc2-c2ccccc21)CCO,-13,77*[inhibitor],-4,84,6,95,-6,98
Cc1ccc(C)c(OCc2cc(C(=O)N3CCOCC3)no2)c1,4,103,-26,103,5,·,·,·
Cc1ccc(-c2nn3cnnc3c3ccccc23)cc1C,-2,100,-22,95,-25,·,·,·
CCCc1cc(C(=O)NNC(=S)Nc2cccc(C)c2)cs1,0,129*,-14,106,-3,102,-7,98
C[C@@H]1CC=C[C@H]2[C@H]1C(=O)N(Cc1ccccc1)[C@H]2c1ccc(F)c(-c2ccc(N(C)C)cc2)c1,2,66*[inhibitor],·,54*[inhibitor],-5,100,-12,98
COCCCN1C(=O)c2ccc(C(=O)OCC(=O)NCc3cccc(OC)c3)cc2C1=O,·,·,·,·,-4,·,·,·
FC(F)(F)c1cc(N2CCN(Cc3ccccc3)CC2)c2ccccc2n1,-13,75*[inhibitor],-6,84,-2,95,-7,95
CN(C)CCC1CCN(c2cc(C#N)c(C#N)cc2[N+](=O)[O-])CC1,8,103,13,102,4,·,·,·
CCOC(=O)c1cccc2c(=O)c(C(=O)c3ccc(Cl)cc3)c(C(=O)OC)[nH]c12,1,104,-9,99,-4,·,·,·
CCOc1ccc(OCc2cccc(C(=O)N3CCOCC3)c2)cc1,·,·,-20,·,-5,·,·,·
CCCN1CCN(CCCNC(=O)c2cc3c(=O)[nH]c4ccc(C)cc4c3s2)CC1,-9,67*[inhibitor],4,75,-40,108,-4,101
Cc1ccc(-c2cc3ccccc3nc2N2CCOCC2)cc1,-9,75*[inhibitor],-5,85,-6,106,3,109
COc1cc(NC(=O)c2cccnc2)ccc1-c1cc2ccccc2oc1=O,1,102,-14,106,·,·,·,·
CCC(=O)Nc1nc2c(c(=O)[nH]1)CCCC2,3,108,0,102,-6,·,·,·

# Source: PubChem BioAssay (several laboratories)
